Reference: PubChem BioAssay AID743482 (Broad Institute, 2014)
Unmarked numbers belong to inactive results.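 The calls were made as follows: active = falling viability signal whose fitted half-maximal concentration is at most twice the highest tested dose; inconclusive = flat fit with a moderate drop, or a poor curve fit; inactive = the rest.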

Assay: cytotoxicity in HepG2 cells, dose response, cytotoxicity control, cell-based, CellTiter-Glo luminescence, dry powder (AID 743482)
Conditions: HepG2 viability, ATP luminescence, 72 h; series mostly up to 26 µM; activity change, negative = cytotoxicity: at the top concentration

Row | Structure (SMILES) | activity change, negative = cytotoxicity [%]
1 | C[C@@H]1CCCCO[C@H](CN(C)C(=O)Nc2cccc3ccccc23)[C@@H](C)CN([C@@H](C)CO)C(=O)c2cc(NC(=O)C3CCCCC3)ccc2O1 | 54.1
2 | C[C@H](CO)N1C[C@H](C)[C@H](CN(C)C(=O)Nc2ccc(F)cc2)OCCCC[C@H](C)Oc2ccc(NC(=O)C3CCC3)cc2C1=O | 10.1
3 | C[C@@H]1CN([C@@H](C)CO)C(=O)c2cc(NC(=O)C3CCCCC3)ccc2O[C@@H](C)CCCCO[C@@H]1CN(C)C(=O)Nc1cccc2ccccc12 | -1.51
4 | C[C@H]1CCCCO[C@@H](CN(C)C(=O)Nc2ccccc2)[C@@H](C)CN([C@@H](C)CO)C(=O)c2cc(NC(=O)NC3CCCCC3)ccc2O1 | 47.5
5 | C[C@@H]1CCCCO[C@@H](CN(C)C(=O)Nc2cccc3ccccc23)[C@H](C)CN([C@@H](C)CO)C(=O)c2cc(NC(=O)C3CCCCC3)ccc2O1 | -6.6
6 | C[C@H](CO)N1C[C@H](C)[C@H](CN(C)C(=O)Nc2ccc3c(c2)OCO3)OCCCC[C@H](C)Oc2ccc(NC(=O)C3CCCCC3)cc2C1=O | 26.9
7 | C[C@H]1CCCCO[C@@H](CN(C)S(=O)(=O)c2ccc(Cl)cc2)[C@@H](C)CN([C@@H](C)CO)C(=O)c2cc(NC(=O)NC3CCCCC3)ccc2O1 | -6.85
8 | C[C@H](CO)N1C[C@H](C)[C@H](CN(C)C(=O)Nc2ccc(F)cc2)OCCCC[C@H](C)Oc2ccc(NC(=O)C3CCOCC3)cc2C1=O | 13
9 | COc1ccc(NC(=O)N(C)C[C@@H]2OCCCC[C@H](C)Oc3ccc(NC(=O)NC4CCCCC4)cc3C(=O)N([C@H](C)CO)C[C@@H]2C)cc1 | 37.9
10 | COc1ccc(S(=O)(=O)N(C)C[C@@H]2OCCCC[C@H](C)Oc3ccc(NS(=O)(=O)c4ccc(F)cc4)cc3C(=O)N([C@@H](C)CO)C[C@@H]2C)cc1 | 3.65
11 | C[C@H](CO)N1C[C@H](C)[C@H](CN(C)C(=O)Nc2ccc(F)cc2)OCCCC[C@H](C)Oc2ccc(NC(=O)C3CCCCC3)cc2C1=O | 51.3
12 | C[C@@H]1CCCCO[C@H](CN(C)C(=O)Nc2cccc3ccccc23)[C@H](C)CN([C@H](C)CO)C(=O)c2cc(NC(=O)C3CCCCC3)ccc2O1 | 26.6
13 | C[C@H](CO)N1C[C@H](C)[C@H](CN(C)C(=O)Nc2ccccc2)OCCCC[C@H](C)Oc2ccc(NC(=O)Nc3ccccc3)cc2C1=O | 37.9
14 | C[C@H]1CCCCO[C@@H](CN(C)C(=O)Nc2cccc3ccccc23)[C@@H](C)CN([C@@H](C)CO)C(=O)c2cc(NC(=O)C3CCCCC3)ccc2O1 | 11.6
15 | CC(C)(C)c1ccc(-c2nc(-c3ccncc3)no2)cc1 | -8.66
16 | C[C@H](CO)N1C[C@H](C)[C@H](CN(C)C(=O)Nc2ccccc2)OCCCC[C@H](C)Oc2ccc(NC(=O)CCC(F)(F)F)cc2C1=O | 15.7
17 | C[C@H](CO)N1C[C@H](C)[C@H](CN(C)C(=O)Nc2ccc(F)cc2)OCCCC[C@H](C)Oc2ccc(NC(=O)C3CCCCCC3)cc2C1=O | 14
18 | C[C@H]1CCCCO[C@@H](CN(C)C(=O)Nc2ccc3c(c2)OCO3)[C@@H](C)CN([C@@H](C)CO)C(=O)c2cc(NC(=O)NC3CCCCC3)ccc2O1 | 6.93
19 | C[C@H](CO)N1C[C@H](C)[C@H](CN(C)C(=O)Nc2cccc3ccccc23)OCCCC[C@H](C)Oc2ccc(NC(=O)C3CCCCC3)cc2C1=O | 27
20 | C[C@@H]1CCCCO[C@@H](CN(C)C(=O)Nc2cccc3ccccc23)[C@@H](C)CN([C@@H](C)CO)C(=O)c2cc(NC(=O)C3CCCCC3)ccc2O1 | 22
21 | COc1ccc(NC(=O)N(C)C[C@@H]2OCCCC[C@H](C)Oc3ccc(NC(=O)C4CCCCC4)cc3C(=O)N([C@H](C)CO)C[C@@H]2C)cc1 | 1.76
22 | C[C@H](CO)N1C[C@H](C)[C@H](CN(C)C(=O)Nc2cccc3ccccc23)OCCCC[C@H](C)Oc2ccc(NC(=O)c3ccccc3)cc2C1=O | 22.5
23 | C[C@H](CO)N1C[C@H](C)[C@H](CN(C)C(=O)Nc2ccc3ccccc3c2)OCCCC[C@H](C)Oc2ccc(NC(=O)C3CCCCC3)cc2C1=O | 29.9
24 | C[C@@H]1CCCCO[C@@H](CN(C)C(=O)Nc2cccc3ccccc23)[C@@H](C)CN([C@H](C)CO)C(=O)c2cc(NC(=O)C3CCCCC3)ccc2O1 | 16.7
25 | C[C@H](CO)N1C[C@H](C)[C@H](CN(C)C(=O)Nc2ccc3c(c2)OCO3)OCCCC[C@H](C)Oc2ccc(NC(=O)NC3CCCCC3)cc2C1=O | 4.37
26 | C[C@H]1CCCCO[C@H](CN(C)C(=O)Nc2cccc3ccccc23)[C@@H](C)CN([C@@H](C)CO)C(=O)c2cc(NC(=O)C3CCCCC3)ccc2O1 | -1.46
